From PubChem
Pf Dd2 growth = inhibitors of Plasmodium falciparum Dd2 growth; activity change, % at 10 µM; AID 1159554; P. falciparum Dd2 growth, SYBR Green, 72 h; stronger effect = lower value; 94,000 tested, 2.3% active; in the data active means activity change below about -80%; inconclusive means no clear call, values can overlap the other calls
T cruzi growth-1 = T. cruzi proliferation inhibition; T. cruzi beta-gal in NIH3T3, GalScreen luminescence, 90 h; inhibition, % at 8.34 µM; AID 624255; 77,000 tested, 5.9% active;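 active means mean inhibition above about 93%, with at least 55% of replicates each passing it, limit read from the data, passing the limit was not always enough; inconclusive means only one of those two conditions holds; inactive means neither condition holds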
C diff growth = blocks growth of Clostridium difficile. 86,000 tested, 0.25% active. growth activity, negative = inhibition, % at 16 µg/mL (by protocol). Clostridium difficile clinical isolate growth, OD600, 24 h; stronger effect = lower value;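 active means mean growth activity at or below -80% and every replicate also at or below -80%; inconclusive means mean at or below -80% but some replicate above -80%; inactive means mean growth activity above -80%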;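 further: 0% = DMSO wells and -100% = levofloxacin 16 µg/mL wells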
T cruzi growth-2 = inhibitors of T. cruzi proliferation. shares compounds with T cruzi growth-1. T. cruzi beta-gal in NIH3T3, GalScreen luminescence, 90 h. inhibition, % at 8.35 µM. 5,600 tested, 72% active. AID 651739;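 active means mean replicate inhibition above about 95% and at least 55% of replicates individually reaching it, limit read from the data; inconclusive means only one of the two criteria is met; inactive means neither criterion is met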
T cruzi growth-3 = Trypanosoma cruzi proliferation inhibition. T. cruzi beta-gal in NIH3T3, GalScreen luminescence, 90 h. 5,600 tested, 21% active. shares compounds with T cruzi growth-1. inhibition, % at 2.09 µM;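 active means mean inhibition above about 95%, with at least 55% of replicates also reaching it, limit read from the data; inconclusive means meets just one of the two conditions; inactive means meets neither condition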;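 further: plate controls were neutral control median for no effect and positive control median for full effect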
NIH3T3 tox = cytotoxicity in mouse NIH/3T3 fibroblasts. shares compounds with T cruzi growth-1. NIH/3T3 viability, CellTiter-Glo ATP luminescence, 90 h. cytotoxicity (signal decrease), % at 8.35 µM. 5,600 tested, 14% active;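 active means mean signal decrease across replicates above about 35% based on untreated-well scatter, with enough replicates individually passing, limit read from the data; inconclusive means no rule stated though some were filed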;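 further: 0% = median of neutral control wells and 100% = median of positive control wells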
NIH3T3 tox 2 = kills mouse NIH/3T3 fibroblasts | shares compounds with T cruzi growth-1 | 5,600 tested, 56% active | inhibition, % at 24.9 µM | AID 651744 | NIH/3T3 viability, CellTiter-Glo ATP luminescence, 90 h;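 active means mean loss of cell viability signal at or above a set limit, and enough replicates individually reaching it; inconclusive means meets only the mean limit or only the replicate share; inactive means meets neither condition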;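 further: 0% = median of neutral control wells and 100% = median of positive control wells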
* hit, by the source's call; u = inconclusive; x = no result given; ! = not confirmed by another sample. Shown are actives, neighbours in structure and some others; about 6.8% of the full set was active somewhere.

SMILES | Pf Dd2 growth | T cruzi growth-1 | C diff growth | T cruzi growth-2 | T cruzi growth-3 | NIH3T3 tox | NIH3T3 tox 2
C[C@H](CO)N1C[C@H](C)[C@H](CN(C)Cc2ccc(Cl)c(Cl)c2)Oc2ccc(NS(=O)(=O)c3ccc(F)cc3)cc2C1=O | 17 | 27 | 9 | x | x | x | x
COc1ccc(S(=O)(=O)Nc2ccc3c(c2)C(=O)N([C@@H](C)CO)C[C@H](C)[C@H](CN(C)Cc2ccc(Cl)c(Cl)c2)O3)cc1 | 2 | 114 | 14 | x | x | x | x
Cc1ccccc1S(=O)(=O)N1C[C@@H](O)COC[C@H]2O[C@H](CC(=O)NCCc3ccccc3)CC[C@@H]21 | 1 | 33 | 56 | x | x | x | x
Cc1noc(C)c1S(=O)(=O)Nc1ccc2c(c1)C(=O)N([C@@H](C)CO)C[C@@H](C)[C@@H](CN(C)S(=O)(=O)c1ccc(Cl)cc1)OCCCC[C@@H](C)O2 | -77 | 75 | 8 | x | x | x | x
C[C@@H]1CCCCO[C@@H](CN(C)C(=O)Nc2ccccc2)[C@H](C)CN([C@H](C)CO)C(=O)c2cc(NC(=O)Nc3ccccc3)ccc2O1 | -50 | 99* | -2 | 108* | 60 | 2 | 3
CC(C)CC#Cc1ccc2c(c1)O[C@H](CN(C)C(=O)Cc1ccncc1)[C@@H](C)CN([C@H](C)CO)S2(=O)=O | -65 | u | 2 | 101* | 70 | 3 | -7
C[C@H](NC(=O)C[C@H]1C=C[C@H](NC(=O)C2CC2)[C@H](CO)O1)c1ccccc1 | 4 | x | 2 | x | x | x | x
C/C=C/c1ccc(C2[C@@H]3CN(C(=O)Nc4ccc(F)cc4)C[C@H]2N3)cc1 (stereo not given in full) | -54 | x | -7 | x | x | x | x
COc1ccc(S(=O)(=O)Nc2ccc3c(c2)C(=O)N([C@H](C)CO)C[C@@H](C)[C@H](CN(C)S(=O)(=O)c2ccccc2)OCCCC[C@H](C)O3)cc1 | -49 | x | -8 | x | x | x | x
C[C@@H]1CCCCO[C@@H](CN(C)C(=O)Nc2cccc3ccccc23)[C@H](C)CN([C@H](C)CO)C(=O)c2cc(NC(=O)Nc3ccc(F)cc3)ccc2O1 | -51 | 96* | 11 | 102* | 109* | -10 | 2
C[C@@H]1CCCCO[C@H](CN(C)Cc2ccc(Cl)c(Cl)c2)[C@@H](C)CN([C@@H](C)CO)C(=O)c2cc(NC(=O)Nc3cccc4ccccc34)ccc2O1 | -90* | 125* | -12 | 101* | 116* | 18 | -3
CCCC#Cc1ccc([C@@H]2[C@H](CO)N3CCCCN(C(=O)c4ccc5c(c4)OCO5)C[C@@H]23)cc1 | -24 | u | -9 | 106* | 38 | 30 | 103*
C[C@H]1CN([C@@H](C)CO)C(=O)c2cccc(NS(=O)(=O)c3ccc(F)cc3)c2O[C@@H]1CN(C)Cc1ccc(C(=O)Nc2ccccc2N)cc1 | -59 | x | -2 | x | x | x | x
C[C@@H]1CCCCO[C@@H](CN(C)S(=O)(=O)c2ccccc2)[C@@H](C)CN([C@H](C)CO)C(=O)c2cc(NS(=O)(=O)c3ccc(Cl)cc3)ccc2O1 | -34 | 63 | -5 | x | x | x | x
C[C@H]1CCCCO[C@H](CN(C)S(=O)(=O)c2ccc(F)cc2)[C@@H](C)CN([C@@H](C)CO)C(=O)c2cc(NC(=O)C3CCCCC3)ccc2O1 | -77 | 86 | 0 | x | x | x | x
C[C@H]1CN([C@@H](C)CO)C(=O)c2cc(NC(=O)Nc3ccc(F)cc3)ccc2O[C@H]1CN(C)Cc1ccc(C(=O)Nc2ccccc2N)cc1 | -71 | 51 | 4 | x | x | x | x
COc1ccccc1-c1ccc2c(c1)O[C@H](CN(C)CC1CCOCC1)[C@@H](C)CN([C@@H](C)CO)S2(=O)=O | -36 | x | -1 | x | x | x | x
O=C(C[C@@H]1C=C[C@@H](NC(=O)Nc2ccccc2)[C@@H](CO)O1)NCc1cccc(F)c1 | -5 | -16 | 4 | x | x | x | x
CCC(=O)N1C[C@H]2[C@@H](c3ccccc31)[C@H](CO)N2C(=O)CC | -7 | 104* | 2 | 62 | -15 | -11 | -17
Cc1ccccc1-c1cnc2c(c1)C(=O)N([C@@H](C)CO)C[C@H](C)[C@@H](CN(C)CC1CCCCC1)O2 | -45 | 59 | x | x | x | x | x
Cc1ccc(S(=O)(=O)Nc2ccc3c(c2)C(=O)N([C@H](C)CO)C[C@H](C)[C@@H](CN(C)Cc2ccc4c(c2)OCO4)OCCCC[C@H](C)O3)cc1 | -76 | 102* | 2 | 108* | 46 | 19 | 84*
Cc1ccc(S(=O)(=O)N(C)C[C@H]2Oc3ccc(NC(=O)Nc4ccc(F)cc4)cc3C(=O)N([C@H](C)CO)C[C@@H]2C)cc1 | -61 | 22 | -9 | x | x | x | x
C[C@@H]1CN([C@H](C)CO)C(=O)c2cc(C#Cc3cccnc3)cnc2O[C@@H]1CN(C)C(=O)CN(C)C | -9 | x | 1 | x | x | x | x
COc1cccc(S(=O)(=O)N2CCCCN3[C@H](C2)[C@@H](c2ccc(C#CCC(C)C)cc2)[C@@H]3CO)c1 | -19 | 90 | 4 | x | x | x | x
O=C(Nc1ccccc1F)N1CCCCN2[C@H](CO)[C@H](c3ccc(/C=C/c4ccccc4)cc3)[C@H]2C1 | -72 | 82 | -77 | x | x | x | x
SMILES | Pf Dd2 growth | T cruzi growth-1 | C diff growth | T cruzi growth-2 | T cruzi growth-3 | NIH3T3 tox | NIH3T3 tox 2
COC(=O)c1cn(CCNC(=O)[C@@H](NS(=O)(=O)c2ccc(C)cc2)C(C)C)nn1 | x | x | -1 | x | x | x | x
Cc1ccc(S(=O)(=O)N(C)C[C@@H]2Oc3ccc(NC(=O)CCCCCC(=O)Nc4ccccc4N)cc3CC(=O)N([C@H](C)CO)C[C@H]2C)cc1 | -56 | 23 | -5 | x | x | x | x
C[C@@H]1CCCCO[C@@H](CN(C)S(=O)(=O)c2cccs2)[C@H](C)CN([C@H](C)CO)C(=O)c2cc(NC(=O)Nc3ccc(F)cc3)ccc2O1 | -78 | u | 0 | 108* | 42 | -15 | 8
C[C@H](CO)N1C[C@H](C)[C@H](CN(C)S(=O)(=O)c2ccc(F)cc2)OCCCC[C@H](C)Oc2ccc(N(C)C)cc2C1=O | -40 | u | -1 | 96* | 24 | -12 | -21
CNC[C@H]1Oc2cc(C#CC3CCCC3)ccc2S(=O)(=O)N([C@H](C)CO)C[C@H]1C | -39 | 59 | -2 | x | x | x | x
CC(C)CC#Cc1cnc2c(c1)C(=O)N([C@H](C)CO)C[C@@H](C)[C@@H](CN(C)Cc1ccccc1F)O2 | -10 | 58 | -6 | x | x | x | x
COc1cccc(NC(=O)N2C[C@H](O)COC[C@@H]3O[C@H](CC(=O)NCc4ccccc4F)CC[C@H]32)c1 | 23 | x | 0 | x | x | x | x
COCC(=O)Nc1ccc2c(c1)OC[C@@H](C)N(Cc1cc(F)ccc1F)C[C@H](C)[C@@H](OC)CN(C)C2=O | -2 | 107* | x | 74 | 26 | 21 | 24
Cc1ccc(S(=O)(=O)N(C)C[C@@H]2OCCCC[C@H](C)Oc3ccc(NS(=O)(=O)c4cccs4)cc3C(=O)N([C@H](C)CO)C[C@@H]2C)cc1 | -68 | 119* | x | 96* | 42 | -25 | -7
C[C@@H]1CN([C@@H](C)CO)C(=O)c2cc(NC(=O)Nc3ccc(F)cc3)ccc2O[C@@H](C)CCCCO[C@@H]1CN(C)C(=O)Cc1ccccc1 | -73 | -103 | -8 | x | x | x | x
